This is part of a sample that, as a whole, favours compounds with a hit. Of some 83,000 tested, about 20% had one in any assay.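 Compound tested at a single concentration for 48 hours in 96-well plates; a percent growth value below 10 was scored as active.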 Active and inactive are the calls of the source.
Legend:
Assay in all cases: NCI-60 one-dose screen, 48 h (100 = growth as untreated, 0 = no growth, -100 = all killed)
Conditions in all cases: 10 µM unless noted
[1] = tested on: SK-MEL-2 melanoma
[2] = tested on: EKVX NSCLC
[3] = tested on: SN12C renal
[4] = tested on: UO-31 renal
[5] = tested on: TK-10 renal
[6] = tested on: ACHN renal
[7] = tested on: CAKI-1 renal
[8] = tested on: A498 renal
[9] = tested on: CCRF-CEM leukemia
[10] = tested on: MOLT-4 leukemia
[11] = tested on: SR leukemia
[12] = tested on: RPMI-8226 leukemia
[13] = tested on: OVCAR-8 ovarian
[14] = tested on: OVCAR-5 ovarian
[15] = tested on: OVCAR-4 ovarian
[16] = tested on: IGROV1 ovarian
[17] = tested on: OVCAR-3 ovarian
[18] = tested on: HS 578T breast
[19] = tested on: NCI/ADR-RES ovarian
[20] = tested on: SK-OV-3 ovarian

Measured: growth

COc1ccc(NC(=O)Nc2ccc(OCc3ccc(F)cc3)cc2)cc1
inactive: [1] 96.8% | [2] 74.2% | [3] 55.7% | [4] 26.3% | [5] 82.4% | [6] 42.2% | [7] 66.6% | [8] 80.3% | [9] 83.7% | [10] 94.8% | [11] 78.7% | [12] 88.7% | [13] 40.2% | [14] 72.9% | [15] 20% | [16] 78.1% | [17] 58.5% | [18] 29.4% | [19] 51.2%

CC(C)C(C(=O)O)n1c(O)c(/C=C2/C=c3cc4c(cc3=NC2=O)OCO4)sc1=S (centres undefined)
inactive: [1] 104% | [2] 99.3% | [3] 96.6% | [4] 78.2% | [5] 89.8% | [6] 111% | [7] 93% | [8] 102% | [9] 106% | [10] 104% | [11] 90.5% | [12] 109% | [13] 105% | [14] 110% | [15] 108% | [16] 109% | [17] 107% | [18] 99.8% | [19] 98.2%

N/C(=N\c1nc2ccccc2s1)NC(=O)NCCCCCCO
active: [10] 4.34%
inactive: [1] 50.1% | [2] 19.6% | [3] 45.5% | [4] 43.5% | [5] 51.2% | [6] 39.5% | [7] 32% | [8] 61% | [9] 60.3% | [11] 32.4% | [12] 46% | [13] 50.7% | [14] 74.5% | [15] 17.8% | [20] 59.1% | [16] 61.5% | [17] 61.8% | [19] 24.3%

Cc1ccc2c(N)c(C(=O)Nc3ccc(OC(F)(F)F)cc3)sc2n1
inactive: [1] 67.4% | [2] 26.9% | [3] 70.2% | [4] 56.2% | [5] 95.4% | [6] 61.2% | [7] 55.8% | [8] 119% | [9] 64.8% | [10] 63.1% | [11] 56.5% | [12] 46.9% | [13] 76.2% | [14] 84.5% | [15] 52.1% | [16] 61.5% | [17] 83% | [19] 52.4%

Cc1ccc(S(=O)(=O)c2nc(S(=O)(=O)c3ccc(C)cc3)c(N3CCN(C)CC3)s2)cc1
inactive: [1] 49.4% | [2] 63.4% | [3] 46.3% | [4] 69.5% | [5] 125% | [6] 71.6% | [7] 60.9% | [8] 83.5% | [9] 19.7% | [10] 30% | [11] 16.1% | [12] 52.2% | [13] 48% | [14] 94.1% | [15] 62.5% | [16] 77.1% | [17] 46.1% | [18] 81.1% | [19] 44.4%

O=C(c1ccccc1)c1ccc2nc(-c3ccc(F)cc3)[nH]c2c1
inactive: [1] 62.4% | [2] 80.9% | [3] 30.5% | [4] 91.1% | [5] 104% | [6] 57.1% | [7] 40.9% | [8] 90.7% | [9] 15.7% | [10] 27.6% | [11] 27.9% | [12] 43.1% | [13] 83.3% | [14] 41.5% | [15] 49.5% | [16] 45.9% | [17] 32.6% | [18] 65.1% | [19] 58.3%

C=C1CC[C@@H]2[C@]3(C)COC(c4cn(-c5ccccc5)nc4-c4cccc([N+](=O)[O-])c4)O[C@@H]3CC[C@@]2(C)[C@@H]1C/C=C1/C(=O)OC[C@H]1O (some centres undefined)
inactive: [4] 12.2% | [5] 36.9% | [7] 38.7% | [8] 105% | [15] 14% | [17] 15.1%
active: [1] -45.2% | [2] -0.625% | [3] 3.71% | [6] -74.5% | [9] -1.81% | [10] -3.81% | [11] -16.7% | [12] -42.4% | [13] -38.1% | [14] -24.1% | [16] -25% | [19] -42.6%

CC(=O)Nc1ccc(-n2cnc3cc(-c4ccc(O)cc4)ccc32)cc1C(F)(F)F
inactive: [1] 17.4% | [2] 27.3% | [3] 15.6% | [4] 10.3% | [5] 33% | [7] 28.6% | [8] 57.1% | [9] 40.5% | [10] 29.6% | [11] 16.3% | [12] 16.6% | [13] 16.1% | [14] 37.9% | [15] 40.8% | [16] 35.1% | [17] 24.7%
active: [6] 6.32% | [18] 0.862%

— PubChem BioAssay (NCI)
